This is a sample that favours compounds with a hit; in the whole collection about 10% have one here.
JMJD2A Tudor inh: JMJD2A Tudor domain (human) inhibition | O75164 | AlphaScreen JMJD2A-Tudor / H3K4me3 peptide binding | Potency, µM (titrated, usually from 114 µM), hits mostly inhibitors | 4.4% of 390,000 active; further: nearly all actives have a fitted effect of over 50% in size
BAZ2B inh: blocks human BAZ2B; Q9UIF8; AlphaScreen BAZ2B-H3K14Ac peptide displacement; Potency, µM (highest dose often 114 µM), actives largely listed as inhibitors; 4.4% of 360,000 active; AID 504333; further: nearly all actives have a fitted effect of over 60% in size
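AlphaScreen displacement of biotin-H3(5-23)K14Ac peptide (50 nM final) from BAZ2B (50 nM final) in PBS pH 7.4, 0.01% Tween-20; complex preformed 30 min RT, then compounds (top 110 uM) 30 min RT, beads 20 min dark.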
L3MBTL1 block: blocks human L3MBTL1; 0.66% of 230,000 active; AlphaScreen L3MBTL1–H3K9me1 peptide binding; AID 485360; Potency, µM (top dose mostly 57.1 µM), most hits filed as inhibitors; Q9Y468; further: nearly all actives have a fitted effect of over 60% in size
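AlphaScreen assay: L3MBTL1 (50 nM final) was preincubated 30 min at room temperature with biotinylated H3(1-15)K9me1 peptide (75 nM final), then 30 min with library compounds; streptavidin donor and nickel chelate acceptor beads (10 ug/mL final) added, 30 min dark.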
G9a inh: G9a (human) methyltransferase inhibition. 8.8% of 350,000 active. Potency, µM (doses to about 102 µM), hits mostly inhibitors. Q96KQ7. AID 504332. G9a H3K9 monomethylation, AlphaScreen, 2 h; further: nearly all actives have a fitted effect of over 75% in size
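Signal arises when biotinylated H3K9 peptide, once monomethylated, bridges streptavidin donor and antibody-captured acceptor beads. Enzyme at 20 nM was preincubated 15 min with test compounds; peptide 500 nM and SAM 20 uM then reacted for 2 h.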
HP1b binding inh: inhibitors of HP1-beta chromodomain binding to methylated histone tails; Potency, µM (doses to about 114 µM), most hits filed as inhibitors; P83916; AlphaScreen HP1-beta / biotin-H3K9me3 peptide binding; 0.56% of 390,000 active; further: nearly all actives have a fitted effect of over 70% in size
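HP1-beta protein (50 nM final) preincubated 30 min at room temperature with biotinylated H3(1-18)K9me3 peptide (50 nM) in PBS pH 7.4, 0.01% Tween-20, then compound added for 30 min. AlphaScreen streptavidin donor/nickel chelate acceptor beads (10 ug/mL final), 30 min dark, luminescence read.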
GLS inh: inhibitors of human glutaminase (GLS) | Potency, µM (highest dose often 45.5 µM), actives largely listed as inhibitors | O94925 | GLS enzymatic activity, qHTS titration | 0.21% of 410,000 active
Target sequence (O94925 whole entry, looked up): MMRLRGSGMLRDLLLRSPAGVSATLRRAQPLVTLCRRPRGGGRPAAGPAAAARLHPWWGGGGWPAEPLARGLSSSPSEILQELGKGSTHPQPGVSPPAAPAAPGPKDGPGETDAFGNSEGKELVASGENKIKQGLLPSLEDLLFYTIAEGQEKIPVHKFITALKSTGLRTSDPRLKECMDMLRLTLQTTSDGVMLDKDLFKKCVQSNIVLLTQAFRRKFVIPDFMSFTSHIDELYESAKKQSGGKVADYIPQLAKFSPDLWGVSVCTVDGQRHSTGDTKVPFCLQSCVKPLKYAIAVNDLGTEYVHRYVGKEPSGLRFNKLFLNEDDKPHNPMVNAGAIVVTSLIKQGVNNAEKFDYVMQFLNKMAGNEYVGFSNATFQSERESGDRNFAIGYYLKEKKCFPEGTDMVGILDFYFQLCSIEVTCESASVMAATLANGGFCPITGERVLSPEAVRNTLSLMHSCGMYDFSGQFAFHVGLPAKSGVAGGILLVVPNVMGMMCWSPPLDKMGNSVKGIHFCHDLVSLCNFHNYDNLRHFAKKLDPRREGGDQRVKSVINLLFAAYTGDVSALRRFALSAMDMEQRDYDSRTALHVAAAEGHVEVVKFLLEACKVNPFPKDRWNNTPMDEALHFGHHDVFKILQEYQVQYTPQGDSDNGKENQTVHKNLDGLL
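Compounds were pin-transferred onto hKGA, after which L-glutamine (1 mM solution) and a detection mix of glutamate oxidase, HRP and Amplex Red were added. Initial and 30 min RT fluorescence reads were collected.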
Numbers stand for hits; – = inactive; ? = inconclusive; · = not tested or not shown; [ ] = another dose, or the depositor's remark. The call rests on the fitted dose curve; in most records, active means well fitted curve in the direction sought with a large enough effect; inconclusive means small, poorly fitted or top-dose-only effect, or another doubt; inactive means no such curve, though single readings can be large; an effect the other way counts as inactive or inconclusive.

SMILES	JMJD2A Tudor inh	BAZ2B inh	L3MBTL1 block	G9a inh	HP1b binding inh	GLS inh
CC(=O)c1ccc(NC(=O)c2cc(C3CC3)nc3c2c(C)nn3-c2ccc(C)cc2)cc1	–	–	·	–	–	–
CCOc1ccc2oc(=O)cc(CN3CCN(c4ccccc4OC)CC3)c2c1	–	–	·	–	–	–
O=C(CSc1ncn[nH]1)c1ccco1	–[11.4 µM]	–	–	5.6µM	?	–
CCc1c(C)sc(NC(=O)CN2CCN(C(=O)c3ccco3)CC2)c1C(=O)OC	?	?	·	79.4µM	–	–
Cc1cccc(CNc2ncncc2-c2ccc(C(=O)N(C)C)cc2)c1	·	·	·	–[0.501 µM]	·	·
NS(=O)(=O)c1ccc(Nc2nc3ccccc3nc2NS(=O)(=O)c2cccc([N+](=O)[O-])c2)cc1	?	?	?	31.6µM	–	–
COc1ccc(Cl)cc1S(=O)(=O)NC(C)C(=O)NCc1ccc2c(c1)OCO2 (stereo not given)	50µM	–	·	–	–	–
COc1ccccc1NC(=S)NNC(=O)c1ccc(Cl)cc1Cl	–	–	–	20µM	–	–
O=C(Nc1ccc2oc(-c3ccncc3)nc2c1)c1ccco1	–	?	·	40µM	–	–
CC(C)(C)C(=O)Nc1nc(=S)ss1	–	–	·	?	–	–
Fc1ccc(-c2ccc(/C=N\n3cnnc3)o2)cc1Cl	–	–	–	–	–	–
COC1CCCCC1Nc1cccc(SC)c1 (stereo not given)	–	–	–	?	–	–
COc1cccc(Cn2c(=O)c(CCc3ccccc3)nc3cnc(OC)nc32)c1	·	·	·	–[12.7 µM]	·	·
CCOC(=O)c1nc(Nc2ccc(C(=O)OCC(C)C)cc2)c2ccccc2n1	–	–	·	–	–	–
CCN1CCN(C(=S)c2ccc(OC)cc2)CC1	–	–	–	11µM	–	–
O=C(c1ccc(F)cc1)c1cnc(Nc2ccccc2)s1	–	–	·	–	–	–
COc1ccc(-c2c(C3C4C=CCCC4(C)C(=O)N3Cc3ccccc3)ccc3ccccc23)cc1OC (stereo not given)	?	·	·	·	–	·
COc1cc(OC)c(C2CC(=O)N3CN(c4ccccc4C)CSC3=C2C#N)cc1OC (stereo not given)	·	56µM	–	?	·	·
CCOC(=O)c1c(/N=C/c2ccc(C)cc2O)sc2c1CCC2	–	?	–	45µM	–	–
Cc1ccc(-c2nc(-c3cccs3)c(-c3cccs3)[nH]2)cc1	–	–	·	–	–	–
COc1ccc(C2/C(=C(/O)c3ccc4c(c3)CC(C)O4)C(=O)C(=O)N2Cc2cccnc2)cc1 (stereo not given)	–	–	·	40µM	–	–
Cc1ccc(CNC(=O)CN2c3cccc4cccc(c34)S2(=O)=O)cc1	–	–	–	–	–	–
Cn1cccc1C(=O)N1CCC[C@@]2(CCN(Cc3ccccc3)C2)C1	·	·	·	–[12.7 µM]	·	·
COCCCNC(=S)N/N=C/c1ccc(N(C)C)cc1Cl	–	–	–	–	–	–
COc1ccc(C(=O)O)nc1C	5.6µM	–	–	–	–	–
SMILES	JMJD2A Tudor inh	BAZ2B inh	L3MBTL1 block	G9a inh	HP1b binding inh	GLS inh
O=C(Cc1ccc([N+](=O)[O-])cc1)Nc1ccc(Cl)cc1	–	–	–	40µM	–	–
Cc1cccc(CNc2ncncc2-c2ccccc2Cl)c1	·	·	·	–[0.501 µM]	·	·
Cc1ccc(-n2c(Cn3ncc4ccccc4c3=O)n[nH]c2=S)cc1	8.91µM	?	–[11.4 µM]	7.94µM	–	–
c1ccc(CN2CCC3CC2c2cc(N4CCCCC4)ccc23)cc1 (stereo not given)	·	·	·	·	·	–
CCCCOc1ccc(C(=O)N(Cc2ccc(C(C)C)cc2)C2CCS(=O)(=O)C2)cc1 (stereo not given)	–	–	·	–	–	–
Cc1ccnc(NC(=O)/C=C/c2ccccc2[N+](=O)[O-])c1	·	56µM	–	?	·	·
Cc1ccc(C)c(S(=O)(=O)N2CCN(C(=O)CSC(=S)N3CCCC3)CC2)c1	–	–	–	50µM	–	–
c1ccc(-c2csc(=Nc3cccnc3)n2CC2CCCO2)cc1 (stereo not given)	?	?	–	?	–	–
N/C(=N\OC(=O)c1ccccc1)c1ccccn1	–	–	–	·	–	–
Cc1ccc(CNC(=O)Cc2c(C)c3cc4c(C)coc4cc3oc2=O)cc1	–	–	·	–	–	–
CCC(CO)Oc1cc(NCc2cccc(C)c2)c2ncn(C(C)C)c2c1 (stereo not given)	?	·	–	·	–	–
CC(=O)Nc1ccc(SC(C)C(=O)NC(N)=O)cc1 (stereo not given)	–	–	·	39.8µM	–	–
Clc1ccc(-c2ncc3ccccn23)cc1	–	?	–	–	–	–
COc1ccc(Cl)cc1NC(=O)CCc1c(C)nc2c(c1C)c(=O)n(C)c(=O)n2C	–	–	·	–	–	–
COc1ccc(C(=O)N2CCN(Cc3ccccc3C(F)(F)F)CC2)cc1	25.1µM	?	–	20µM	?	–
O=C(COc1ccccc1)N=C1SC2CS(=O)(=O)CC2N1c1ccccc1 (stereo not given)	–	–	·	–	–	–
O=C(NCc1cccs1)c1cccnc1SCCS(=O)(=O)c1ccc(C(F)(F)F)cn1	–	–	–	15.8µM	–	–
CCOC(=O)N1CCN(C2CCCN(C(=O)c3ccccc3N(C)C)C2)CC1 (stereo not given)	–	–	·	–	–	–
CC1CCc2c(c3ccccc3n2C(=O)CCl)C1 (stereo not given)	?	79µM	–[2.29 µM]	–[0.501 µM]	–	–
COc1ccc(CC(=O)NNC(=O)CSc2nnc(Cc3ccc(OC)cc3)n2-c2ccccc2)cc1	–	–	–	10µM	–	–
O=C(Nc1ccccc1C(F)(F)F)N1CCC(CN2CCc3ccccc3C2)CC1	–	–	·	–	–	–
COc1ccc(Cl)cc1NC(=O)CCCn1c(C)c2cnn(-c3ccccc3)c(=O)c2c1C	–	–	·	–	–	–
CCc1ccccc1NC1Nc2cc(C)nn2S1 (stereo not given)	?	–	·	1.6µM	–	–
COc1ccc(OC)c(C2c3c(oc4ccccc4c3=O)C(=O)N2CCCN(C)C)c1 (stereo not given)	–	–	–	?	–	–
Nc1ccc(O)cc1C(=O)OCC(=O)C12CC3CC(CC(C3)C1)C2	?	50µM	?	32µM	–	–
C=CCNC(=S)/C(=C(/[O-])c1ccc([N+](=O)[O-])cc1)[n+]1ccccc1	–[11.4 µM]	–	–	45µM	–	–
CCOc1ccccc1N(C)C(=O)Cn1cnc2onc(-c3ccc(F)cc3)c2c1=O	–	–	·	–	–	–
COc1cccc(N(C(=O)c2snc(C(N)=O)c2N)C(C(=O)NCC2CCCO2)c2cccs2)c1 (stereo not given)	–	–	·	35µM	–	–
